# In PubChem BioAssay (NCATS):
# Where “and” joins values, the source holds several entries; their conditions need not be identical. Equal values may be shown once. Results filed as inconclusive are left out. A call without a number means that no potency is given here. Calls of active or inactive are those of the source. Unless noted, calls follow the shape of the dose curve; as a rule, active = well fitted curve in the direction sought with a large enough effect; inconclusive = small, poorly fitted or top-dose-only effect, or another doubt; inactive = no such curve, though single readings can be large; an effect the other way counts as inactive or inconclusive.
# Tests used:
# [1] = Cell Viability - NIH 3T3 (AID 541); details: NIH 3T3 cell viability, qHTS; activity change, negative = cytotoxicity: at 92.2 µM (top of the series); also: nearly all actives have a fitted effect of over 25% in size
# Outline: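 Luminescent ATP signal (CellTiter-Glo) served as the viability read-out after NIH 3T3 cells were exposed to compounds over a concentration range for 40 hr at 37 °C. Hill-equation modelling of concentration-response data gave AC50.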
# [2] = Cell Viability - H-4-II-E (AID 543); also: nearly all actives have a fitted effect of over 35% in size
# Outline: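 Luminescent ATP signal (CellTiter-Glo) served as the viability read-out, with cytotoxicity seen as a concentration-dependent ATP drop. Cells were treated for 40 hours in complete medium. AC50 values derive from Hill-equation modelling.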
# [3] = Cellular Toxicity (caspase-3) HepG2 (AID 654);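 also: cells exposed to compound for 16 hours before reading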
# Outline: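 Cells plated 5 hr at 37 °C, compound added, incubated 16 hr at 37 °C. Caspase-Glo 3/7 reagent followed, 20 min at room temperature, then luminescence read. Activation scored as signal increase; AC50 from Hill fit.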
# [4] = Cellular Toxicity (caspase-3) Hek293 (AID 664);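 also: cells exposed to compound for 16 h at 37 °C before readout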
# Outline: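 Cells plated, 5 hr at 37 °C; compounds added; 16 hr at 37 °C; Caspase-Glo 3/7 reagent, 20 min RT; luminescence read. Activation expressed relative to DMSO and 100 uM tamoxifen, AC50 by Hill model.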
# [5] = Cellular Toxicity (caspase-3) NIH 3T3 (AID 666);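 also: caspase signal read after 16 h compound exposure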
# Outline: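 Luminescence from aminoluciferin released by caspase-3/7 cleavage of a peptide substrate served as read-out. Mouse fibroblast NIH 3T3 cells were exposed to compounds over a concentration range for 16 hours, and AC50 values came from standard Hill modelling.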
# [6] = MultiTox-Fluor Cytotoxicity Assay - LYMP1-002 - Live Cells (AID 955)
# Outline: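 Read-out is live-cell protease activity (cell-permeant GF-AFC substrate, fluorescence Ex/Em=405/510), where a decrease indicates acute toxicity. Human lymphoblastoid cells were treated 16 hours at 37 C in a concentration series, and AC50 values came from standard Hill modelling.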
# [7] = MultiTox-Fluor Cytotoxicity Assay - LYMP1-003 - Live Cells (AID 962);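 also: cells exposed to compound for 16 hours at 37 °C; cytotoxic hits lower the live-cell protease signal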
# Outline: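 qHTS, 1536-well; 2500 cells/well LYMP1-003; 5 hr 37 C settle; cpd 16 hr 37 C; MultiTox-Fluor reagent 60 min RT; live-cell protease fluor. 405/510; Hill-fit AC50; tetraoctylammonium bromide pos. ctrl.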
# [8] = Cell Viability - LYMP1-003 - Assay at 40 hr (AID 964); also: nearly all actives have a fitted effect of over 60% in size
# Outline: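 Cells were seeded at 2500 per well and incubated 5 hr at 37 C. Compounds were added across a concentration series and left 40 hr at 37 C. CellTiter-Glo was added for 30 min at room temperature before luminescence reading.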
# [9] = Cell Viability - LYMP2-004 (AID 966); also: nearly all actives have a fitted effect of over 65% in size
# Outline: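 Cells seeded 2500/well, rested 5 hr at 37 C, dosed across a concentration series, incubated 24 hr at 37 C, then CellTiter-Glo added for 30 min at room temperature and luminescence read. Hill fitting gave AC50.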
# [10] = Cell Viability - LYMP2-017 (AID 972);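 also: cells exposed to compound for 24 hours at 37 °C; nearly all actives have a fitted effect of over 55% in size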
# Outline: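 2500 cells/well, 5 h 37 C; cpd 24 h 37 C in complete medium; CellTiter-Glo, 30 min RT; luminescence (ATP). AC50 via Hill fit, qHTS.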
# [11] = Cell Viability - LYMP2-019 (AID 973); also: nearly all actives have a fitted effect of over 55% in size
# Outline: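 Luminescent ATP read-out (CellTiter-Glo, 30 min room temperature) served as the viability measure after 24 hr treatment of lymphoblastoid cells at 37 C. Concentration-response data were fitted to the Hill equation for AC50.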
# [12] = Cell Viability - LYMP2-002 (AID 977)
# Outline: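 Luminescent ATP readout (CellTiter-Glo, 30 min room temperature) after 24 h compound exposure at 37 C of a human lymphoblastoid line, 2500 cells/well. AC50 values derived by standard Hill fitting of qHTS concentration-response data.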
# [13] = Cell Viability - LYMP2-007 (AID 979);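 also: cells exposed to compound for 24 h before reading; nearly all actives have a fitted effect of over 60% in size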
# Outline: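 Luminescent ATP signal (CellTiter-Glo) serves as the viability read-out after 24 hr compound treatment of lymphoblastoid cells in complete medium at 37 C. Concentration-response data were fitted to the Hill equation to give AC50 values.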
# [14] = Cell Viability - LYMP2-014 (AID 983); also: nearly all actives have a fitted effect of over 50% in size
# Outline: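 Luminescent ATP signal (CellTiter-Glo, 30 min at room temperature) serves as the viability read-out after 24 hr compound exposure at 37 C. Cells were seeded at 2500 per well and settled 5 hr beforehand.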
# [15] = Cell Viability - LYMP2-022 (AID 987); also: nearly all actives have a fitted effect of over 55% in size
# Outline: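 qHTS: human lymphoblastoid cells 2500/well; 5 hr 37 C; cpd added; 24 hr 37 C; CellTiter-Glo, 30 min RT; luminescence. AC50 via Hill fit; tetraoctylammonium bromide positive ctrl.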
# [16] = qHTS assay for small molecule agonists of retinoid X receptor alpha signaling (AID 588544); details: HEK293T RXRa-UAS-bla, beta-lactamase reporter, 18 h; 530 nm emission
# [17] = molecular target: Retinoic acid receptor RXR-alpha (Homo sapiens) (UniProt P19793); test: qHTS assay for small molecule antagonists of retinoid X receptor alpha signaling (AID 588546; active = well fitted inhibition curve with a large enough effect in the signal ratio, with a control signal flat, not every such curve was filed as active; the % refers to the signal ratio;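 also: cells stimulated with 9-cis-retinoic acid as agonist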); details: HEK293T RXRa-UAS-bla, beta-lactamase ratio, antagonist mode
# Outline: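 Beta-lactamase reporter inhibition, read as CCF4 fluorescence ratio (ex 405, em 460/530 nm) after 2 h at RT. HEK293T UAS-bla cells, 2500/well, were stimulated with 9-cis-RA at 500 or 100 nM final alongside test compound for 18 h at 37 C.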
# [18] = molecular target: Voltage-gated inwardly rectifying potassium channel KCNH2 (Homo sapiens) (UniProt Q12809); test: qHTS Assay for Small Molecule Inhibitors of the Human hERG Channel Activity (AID 588834);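 also: top concentration of the series differs between compounds; lower thallium flux fluorescence means stronger hERG block; nearly all actives have a fitted effect of over 50% in size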
# Outline: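 U2OS cells transduced with hERG via BacMam (MOI ~100), plated 2000/well, loaded with FluxOR thallium dye, compound ~10 min, then stimulation buffer; fluorescence decrease read kinetically; AC50 from Hill fits.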
# [19] = qHTS assay for small molecule disruptors of the mitochondrial membrane potential - 1 hr assay (AID 651754; calls by dose curve; also: nearly all actives have a fitted effect of over 35% in size; also: potency is read from the fitted curve at half-maximal effect)
# Outline: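 HepG2, 2,000 cells/well, overnight attachment; cpd or DMSO 1 hr, 37C/5% CO2; Mito-MPS dye 30 min, 37C; fluorescence monomer (490/535) and aggregate (540/590).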
# [20] = qHTS assay for small molecule agonists of the antioxidant response element (ARE) signaling pathway measured by Nrf2-dependant transcriptional activity (AID 720636; active = well fitted curve in the direction sought with a large enough effect in the repeat runs; an effect the other way counts as inactive or inconclusive)
# Outline: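 Quantitative HTS format in HepG2 cells stably expressing an ARE-luciferase reporter; 16 hr compound treatment at 37 C, luciferase signal detected with ONE-Glo.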
# Sequence of Voltage-gated inwardly rectifying potassium channel KCNH2 (Homo sapiens) (Q12809 whole entry, looked up): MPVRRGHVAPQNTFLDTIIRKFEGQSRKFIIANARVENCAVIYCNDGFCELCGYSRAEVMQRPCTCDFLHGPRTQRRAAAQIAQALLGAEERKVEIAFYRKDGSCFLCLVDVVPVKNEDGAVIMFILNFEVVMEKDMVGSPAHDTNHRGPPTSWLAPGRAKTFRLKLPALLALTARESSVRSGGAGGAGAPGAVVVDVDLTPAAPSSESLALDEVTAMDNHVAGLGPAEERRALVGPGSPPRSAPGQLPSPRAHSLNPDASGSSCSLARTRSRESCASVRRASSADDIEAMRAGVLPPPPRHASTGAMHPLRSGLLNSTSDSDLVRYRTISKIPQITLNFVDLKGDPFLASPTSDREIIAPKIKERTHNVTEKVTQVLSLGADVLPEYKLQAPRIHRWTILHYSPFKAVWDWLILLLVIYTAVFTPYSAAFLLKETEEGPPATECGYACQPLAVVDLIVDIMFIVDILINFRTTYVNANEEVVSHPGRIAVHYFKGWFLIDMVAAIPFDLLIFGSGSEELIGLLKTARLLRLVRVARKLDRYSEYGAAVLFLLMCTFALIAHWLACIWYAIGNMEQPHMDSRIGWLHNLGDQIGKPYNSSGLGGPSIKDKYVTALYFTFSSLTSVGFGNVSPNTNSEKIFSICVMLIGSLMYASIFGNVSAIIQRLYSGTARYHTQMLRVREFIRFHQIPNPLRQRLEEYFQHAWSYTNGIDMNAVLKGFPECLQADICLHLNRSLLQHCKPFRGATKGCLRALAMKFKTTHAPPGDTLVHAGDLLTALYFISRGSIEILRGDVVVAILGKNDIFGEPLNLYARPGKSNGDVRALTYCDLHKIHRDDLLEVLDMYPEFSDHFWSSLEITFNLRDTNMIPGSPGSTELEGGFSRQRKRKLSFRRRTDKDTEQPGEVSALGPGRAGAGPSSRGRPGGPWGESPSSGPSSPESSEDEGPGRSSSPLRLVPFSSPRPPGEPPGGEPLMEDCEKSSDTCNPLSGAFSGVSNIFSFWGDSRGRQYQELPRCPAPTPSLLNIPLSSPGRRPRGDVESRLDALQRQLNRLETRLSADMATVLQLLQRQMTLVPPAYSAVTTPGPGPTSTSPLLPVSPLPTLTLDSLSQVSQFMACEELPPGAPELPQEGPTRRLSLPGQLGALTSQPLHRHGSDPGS
# Sequence of Retinoic acid receptor RXR-alpha (Homo sapiens) (P19793 whole entry, looked up): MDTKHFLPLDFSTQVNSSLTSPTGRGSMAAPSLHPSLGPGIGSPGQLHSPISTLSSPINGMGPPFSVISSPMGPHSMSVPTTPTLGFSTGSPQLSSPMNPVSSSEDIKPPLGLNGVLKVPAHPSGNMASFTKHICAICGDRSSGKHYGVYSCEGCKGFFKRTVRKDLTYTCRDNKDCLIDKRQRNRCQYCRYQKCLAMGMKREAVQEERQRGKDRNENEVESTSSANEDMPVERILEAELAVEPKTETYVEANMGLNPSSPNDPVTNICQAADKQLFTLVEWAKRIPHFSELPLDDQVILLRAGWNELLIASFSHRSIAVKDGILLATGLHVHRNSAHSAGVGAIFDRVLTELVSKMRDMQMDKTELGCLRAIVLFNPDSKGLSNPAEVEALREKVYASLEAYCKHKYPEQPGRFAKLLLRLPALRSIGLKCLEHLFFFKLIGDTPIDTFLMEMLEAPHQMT
SMILES,"activity change, negative = cytotoxicity [1]",Potency [2],outcome [3],outcome [4],outcome [5],outcome [6],Potency [7],Potency [8],Potency [9],Potency [10],Potency [11],Potency [12],Potency [13],Potency [14],Potency [15],max response [16],max response [17],Potency [18],Potency [19],outcome [20]
CC(O)CCl (configuration not stated),4.45% (inactive),inactive,inactive,inactive,inactive,inactive,inactive,inactive,inactive,inactive,inactive,inactive,inactive,inactive,inactive,-11.9% and -9.91%,-5.06% (inactive) and 5.36% (inactive),inactive,inactive,inactive
CCOc1ccc(N)cc1,-11.8% (inactive),inactive,inactive,inactive,inactive,inactive,inactive,inactive,inactive,inactive,inactive,inactive,inactive,inactive,inactive,-1.09%,-3.13% (inactive),inactive,inactive,inactive
CCCCCCCC(=O)Cl,5.37% (inactive),inactive,inactive,inactive,inactive,inactive,inactive,inactive,inactive,inactive,inactive,inactive,inactive,inactive,inactive,12.8%,17.7% (inactive),inactive,inactive,inactive
O=C=NC1CCCCC1,-1.14% (inactive) and -2.08% (inactive),inactive,inactive,inactive,inactive,inactive,inactive,inactive,inactive,inactive,inactive,inactive,inactive,inactive,inactive,-3.28% and -9.66%,12.3% (inactive) and -18.1% (inactive),inactive,inactive,inactive
CC(C)(c1ccccc1)c1ccc(O)cc1,-17.8% (inactive),inactive,,,inactive,inactive,inactive,inactive,inactive,inactive,inactive,inactive,inactive,inactive,inactive,-10.3% and -15.2%,-3.65% (inactive),,26.6 µM (active),inactive
OCC1CO1 (configuration not stated),-5.54% (inactive),inactive,inactive,inactive,inactive,inactive,inactive,inactive,inactive,inactive,inactive,inactive,inactive,inactive,inactive,-4.32%,13.7% (inactive) and -0.419% (inactive),inactive,inactive,inactive
NC(=S)Nc1ccccc1,-8.44% (inactive) and 0.7% (inactive),inactive,inactive,inactive,inactive,inactive,inactive,inactive,inactive,inactive,inactive,inactive,inactive,inactive,inactive,-11.1% and -12.4% and -6.79%,6.2% (inactive) and -12.5% (inactive) and -20.4% (inactive),inactive,inactive,inactive
c1nc[nH]n1,-5.84% (inactive),inactive,inactive,inactive,inactive,inactive,inactive,inactive,inactive,inactive,inactive,inactive,inactive,inactive,inactive,-16.7%,5.33% (inactive),inactive,inactive,inactive
C=CC1CC=CCC1 (configuration not stated),4.42% (inactive),inactive,inactive,inactive,inactive,inactive,inactive,inactive,inactive,inactive,inactive,inactive,inactive,inactive,inactive,0.848% and 1.74%,12.3% (inactive) and -16.5% (inactive),inactive,inactive,inactive
O=[N+]([O-])c1ccc(Cl)c(Cl)c1,-16.5% (inactive),inactive,inactive,inactive,inactive,inactive,inactive,inactive,inactive,inactive,inactive,inactive,inactive,inactive,inactive,1.86%,7.29% (inactive),inactive,inactive,inactive
Nc1ccc(Br)cc1,-14.1% (inactive),inactive,inactive,inactive,inactive,inactive,inactive,inactive,inactive,inactive,inactive,inactive,inactive,inactive,inactive,1.14%,15.2% (inactive),inactive,inactive,inactive
CCCC(=O)Cl,-0.413% (inactive),inactive,inactive,inactive,inactive,inactive,inactive,inactive,inactive,inactive,inactive,inactive,inactive,inactive,inactive,-4.61%,15.7% (inactive),inactive,inactive,inactive
c1ccc2c(c1)CCCC2,9.7% (inactive),inactive,inactive,inactive,inactive,inactive,inactive,inactive,inactive,inactive,inactive,inactive,inactive,inactive,inactive,-21.1%,7.45% (inactive),inactive,inactive,inactive
C=CC(=O)OCC,-21.9% (inactive),inactive,inactive,inactive,inactive,inactive,inactive,inactive,inactive,inactive,inactive,inactive,inactive,inactive,inactive,-5.05%,4.16% (inactive),inactive,inactive,inactive
Cc1cccc([N+](=O)[O-])c1,-17.5% (inactive),inactive,inactive,inactive,inactive,inactive,inactive,inactive,inactive,inactive,inactive,inactive,inactive,inactive,inactive,2.54% and -15.5%,4.38% (inactive) and -23.2% (inactive),inactive,inactive,inactive
CCSC(=O)Cl,-9.03% (inactive),inactive,inactive,inactive,inactive,inactive,inactive,inactive,inactive,inactive,inactive,inactive,inactive,inactive,inactive,-20.5%,1.25% (inactive),inactive,inactive,inactive
